Screens: PubChem BioAssay, National Center for Advancing Translational Sciences (NCATS)
BAZ2B inh = inhibitors of human BAZ2B bromodomain; Q9UIF8; AlphaScreen BAZ2B-H3K14Ac peptide displacement; Potency, µM (doses to about 114 µM), for the others: top-dose activity change, negative = inhibition, actives largely listed as inhibitors; 4.4% of 360,000 active; note: % is set by controls: 0 for no effect and ±100 for the full control effect; nearly all actives have a fitted effect of over 60% in size
Target sequence (Q9UIF8 whole entry, looked up): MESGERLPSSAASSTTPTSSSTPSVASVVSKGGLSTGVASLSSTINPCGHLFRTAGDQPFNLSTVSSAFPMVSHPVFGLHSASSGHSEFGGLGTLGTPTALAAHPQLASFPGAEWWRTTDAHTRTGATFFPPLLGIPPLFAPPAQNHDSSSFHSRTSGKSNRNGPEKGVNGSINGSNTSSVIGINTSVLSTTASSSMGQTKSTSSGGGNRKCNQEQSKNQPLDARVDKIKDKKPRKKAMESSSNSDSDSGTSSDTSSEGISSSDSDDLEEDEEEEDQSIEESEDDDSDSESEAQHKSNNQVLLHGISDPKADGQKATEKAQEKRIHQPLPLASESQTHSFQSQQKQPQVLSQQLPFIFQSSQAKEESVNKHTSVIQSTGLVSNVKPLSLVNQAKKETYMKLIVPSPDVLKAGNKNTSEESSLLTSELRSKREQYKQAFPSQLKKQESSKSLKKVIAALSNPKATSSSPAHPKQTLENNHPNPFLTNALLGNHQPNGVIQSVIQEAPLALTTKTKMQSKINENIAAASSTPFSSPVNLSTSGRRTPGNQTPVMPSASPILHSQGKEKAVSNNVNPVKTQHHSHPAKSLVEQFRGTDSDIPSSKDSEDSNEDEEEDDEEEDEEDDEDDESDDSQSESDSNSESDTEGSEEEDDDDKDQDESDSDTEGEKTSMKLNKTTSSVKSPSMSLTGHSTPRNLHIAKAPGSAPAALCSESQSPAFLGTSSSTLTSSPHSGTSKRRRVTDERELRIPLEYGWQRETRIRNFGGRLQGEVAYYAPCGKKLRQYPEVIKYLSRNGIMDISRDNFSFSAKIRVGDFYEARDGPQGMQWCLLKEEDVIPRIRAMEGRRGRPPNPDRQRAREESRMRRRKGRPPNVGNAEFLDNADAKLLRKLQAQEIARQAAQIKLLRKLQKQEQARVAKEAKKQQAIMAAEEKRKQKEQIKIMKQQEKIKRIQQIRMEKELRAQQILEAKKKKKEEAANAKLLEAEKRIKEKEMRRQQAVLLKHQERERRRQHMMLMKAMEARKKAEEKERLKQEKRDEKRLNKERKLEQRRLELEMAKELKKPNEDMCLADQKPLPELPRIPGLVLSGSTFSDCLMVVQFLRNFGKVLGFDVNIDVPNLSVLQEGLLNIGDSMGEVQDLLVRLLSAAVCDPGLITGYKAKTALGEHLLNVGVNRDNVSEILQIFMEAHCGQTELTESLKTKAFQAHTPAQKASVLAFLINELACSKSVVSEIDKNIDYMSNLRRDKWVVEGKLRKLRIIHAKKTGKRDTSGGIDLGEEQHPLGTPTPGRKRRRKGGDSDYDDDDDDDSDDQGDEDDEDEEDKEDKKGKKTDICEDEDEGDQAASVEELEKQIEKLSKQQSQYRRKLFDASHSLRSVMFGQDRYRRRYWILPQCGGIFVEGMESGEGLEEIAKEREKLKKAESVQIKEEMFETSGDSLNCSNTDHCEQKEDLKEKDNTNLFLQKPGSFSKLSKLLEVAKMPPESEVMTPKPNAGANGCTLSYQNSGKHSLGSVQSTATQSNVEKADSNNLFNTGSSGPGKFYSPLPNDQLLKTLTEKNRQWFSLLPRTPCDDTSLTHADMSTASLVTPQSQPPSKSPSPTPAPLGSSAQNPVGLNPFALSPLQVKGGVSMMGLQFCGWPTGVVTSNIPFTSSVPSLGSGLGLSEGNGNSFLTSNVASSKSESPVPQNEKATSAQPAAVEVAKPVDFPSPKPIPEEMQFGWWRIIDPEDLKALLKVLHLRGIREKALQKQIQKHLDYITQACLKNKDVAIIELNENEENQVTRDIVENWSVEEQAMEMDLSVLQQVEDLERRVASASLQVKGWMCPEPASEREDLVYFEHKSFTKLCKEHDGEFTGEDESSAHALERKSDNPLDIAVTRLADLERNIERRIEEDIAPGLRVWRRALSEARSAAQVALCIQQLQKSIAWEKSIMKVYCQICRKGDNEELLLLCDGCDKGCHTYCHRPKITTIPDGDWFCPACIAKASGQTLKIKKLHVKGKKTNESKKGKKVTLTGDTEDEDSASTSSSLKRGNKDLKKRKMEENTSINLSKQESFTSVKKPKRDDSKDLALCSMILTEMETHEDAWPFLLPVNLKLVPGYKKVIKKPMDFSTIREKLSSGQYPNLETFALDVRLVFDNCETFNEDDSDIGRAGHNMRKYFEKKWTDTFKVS
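AlphaScreen displacement of biotin-H3(5-23)K14Ac peptide (50 nM final) from BAZ2B (50 nM final) in PBS pH 7.4, 0.01% Tween-20; complex preformed 30 min RT, then compounds (top 110 uM) 30 min RT, beads 20 min dark.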
PLK1 PBD inh = inhibitors of human PLK1 polo-box domain binding; P53350; Plk1 PBD binding of FITC phosphopeptide, fluorescence polarization; Potency, µM, for inactives: max response, negative = inhibition, most hits filed as inhibitors; 2.8% of 360,000 active; AID 720504; note: series mostly up to about 57 µM; % is set by controls: 0 for no effect and ±100 for the full control effect; nearly all actives have a fitted effect of over 65% in size
HP1b chromo inh = inhibitors of HP1-beta chromodomain binding to methylated histone tails; P83916; AlphaScreen HP1-beta / biotin-H3K9me3 peptide binding; Potency, µM (series often up to 114 µM), for the others: at the highest dose activity change, negative = inhibition, actives largely listed as inhibitors; 0.56% of 390,000 active; AID 540317; note: nearly all actives have a fitted effect of over 70% in size
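Compound inhibition of the preformed complex between 50 nM HP1-beta and 50 nM biotinylated H3K9me3 peptide was read by AlphaScreen. Buffer was PBS pH 7.4 with 0.01% Tween-20. Incubations ran 30 min at room temperature, with 10 ug/mL donor/acceptor beads.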
JMJD2A Tudor inh = JMJD2A Tudor domain (human) inhibition. O75164. AlphaScreen JMJD2A-Tudor / H3K4me3 peptide binding. Potency, µM (doses to about 114 µM), for inactives: at the top dose activity change, negative = inhibition, usual class: inhibitors. 4.4% of 390,000 active; note: % is set by controls: 0 for no effect and ±100 for the full control effect; nearly all actives have a fitted effect of over 50% in size
12-LOX inh = inhibitors of human 12S-lipoxygenase ALOX12; purified 12hLO, xylenol orange hydroperoxide absorbance; Potency, µM (doses to about 108 µM), inactives show at the top dose activity change, negative = inhibition, most hits filed as inhibitors; 1.1% of 580,000 active; AID 1671190; note: % is set by controls: 0 for no effect and ±100 for the full control effect
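Purified human 12hLO at 150 nM in 25 mM Hepes, 0.01% Triton X-100, pH 7.0, preincubated 15 min at room temperature with compound. Reaction started with 40 uM arachidonic acid, 30 min at room temperature. Hydroperoxide measured by Fe-xylenol orange, 573/405 nm absorbance ratio.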
G9a inh = inhibitors of human histone lysine methyltransferase G9a; Potency, µM (top dose mostly 102 µM), without a hit: at the top dose activity, negative = inhibition, hits mostly inhibitors; 8.8% of 350,000 active; AID 504332; Q96KQ7; G9a H3K9 monomethylation, AlphaScreen, 2 h; note: % is set by controls: 0 for no effect and ±100 for the full control effect; nearly all actives have a fitted effect of over 75% in size
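Using a bead-based AlphaScreen, monomethylated H3K9 product from 2 h room-temperature reactions (G9a 20 nM, peptide 500 nM, SAM 20 uM) was detected with 0.5 ug/mL rabbit anti-H3K9me1 antibody.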
The depositor's hits bear a star; [ ] = remark or other dose. In the library only some 9% were active in any assay of this set; here they are far more common. Calls come from the whole dose curve; as a rule, active = well fitted curve in the direction sought with a large enough effect; inconclusive = small, poorly fitted or top-dose-only effect, or another doubt; inactive = no such curve, though single readings can be large; an effect the other way counts as inactive or inconclusive. Potency is the fitted concentration of half-maximal effect.

What do the screens show for `COC(=O)C(=Cc1ccc(-c2ccsc2C(=O)OC)o1)C(=O)OC`?
BAZ2B inh: -2.4%; PLK1 PBD inh: -15.4%; HP1b chromo inh: 34.6%; JMJD2A Tudor inh: -16.4%; 12-LOX inh: -10.9%; G9a inh: -2.9%

Results for CC(C)(C)OC(=O)N1CCC(C(=O)N[C@@H](Cc2c[nH]c3ccccc23)C(=O)O)CC1 ?
BAZ2B inh: -19.3%; PLK1 PBD inh: -14.2%; HP1b chromo inh: 5.7%; JMJD2A Tudor inh: -14.0%; 12-LOX inh: inconclusive; G9a inh: 8.0%

What do the screens show for `CC(C)c1ccc(CC(=O)N2CCC2(C)C(=O)Nc2ccc3c(c2)OCO3)cc1` (configuration not stated)?
PLK1 PBD inh: -0.6%; 12-LOX inh: -1.2%

What do the screens show for `CCCCCCCNC(=O)C1(CC2CC(c3ccccc3)=NO2)CCN(C(=O)OC(C)(C)C)CC1` (configuration not stated)?
BAZ2B inh: 6.9%; PLK1 PBD inh: 5.1%; HP1b chromo inh: 39.2%; JMJD2A Tudor inh: -23.2%; 12-LOX inh: inconclusive; G9a inh: 16.2%[2.33 µM]

How did CCOC(=O)N1CCC(NCCNC(=O)c2cccs2)CC1 do in these assays?
BAZ2B inh: 79.4µM*; PLK1 PBD inh: -5.0%; HP1b chromo inh: inconclusive; JMJD2A Tudor inh: 1.78µM*; 12-LOX inh: -28.8%; G9a inh: inconclusive

Results for CCOC(=O)CSc1nnc(CNc2ccc(Cl)cc2)n1-c1ccccc1 ?
BAZ2B inh: 2.6%; PLK1 PBD inh: -21.8%; HP1b chromo inh: 10.2%; JMJD2A Tudor inh: -17.4%; 12-LOX inh: 3.2%[57.4 µM]; G9a inh: -43.6%[59 µM]

Results for O=C(O)c1cccc(-c2ccc(/C=N/Nc3nn[nH]n3)o2)c1 ?
BAZ2B inh: 56.2µM*; PLK1 PBD inh: -17.9%; HP1b chromo inh: 14.7%; JMJD2A Tudor inh: 56.2µM*; 12-LOX inh: 6.9%; G9a inh: 44.7µM*

Results for Cc1oc(/N=C/c2ccc(Cl)cc2)c(C#N)c1C ?
BAZ2B inh: 3.4%; PLK1 PBD inh: inconclusive; HP1b chromo inh: -12.3%; JMJD2A Tudor inh: -35.2%; 12-LOX inh: inconclusive; G9a inh: -19.7%[59 µM]

What do the screens show for `COc1ccc(NC(=O)CSc2nnc(Cc3cccn3C)n2-c2ccc(F)cc2)cc1OC`?
BAZ2B inh: 50.1µM*; PLK1 PBD inh: -11.4%; HP1b chromo inh: 5.5%; JMJD2A Tudor inh: -34.5%; 12-LOX inh: -16.4%; G9a inh: inconclusive

What do the screens show for `C[C@H](NC(=O)C1CC(=O)N(c2ccc(F)cc2)C1)C(=O)N1CCCCC1` (some centres not stated)?
BAZ2B inh: 2.5%; PLK1 PBD inh: 23.8µM*; HP1b chromo inh: 17.6%; JMJD2A Tudor inh: inconclusive; 12-LOX inh: 8.9%; G9a inh: 36.1%

Results for CN(C)c1ccc(S(=O)(=O)c2ccc(Cl)cc2)cc1 ?
BAZ2B inh: -3.1%; PLK1 PBD inh: -7.1%; HP1b chromo inh: 33.8%; JMJD2A Tudor inh: 2.1%; 12-LOX inh: -12.7%; G9a inh: -0.6%

Results for CC1=CC2=NC(=O)/C(=C\c3cccn3CCOc3ccccc3)C(=N)N2O1 ?
BAZ2B inh: inconclusive; PLK1 PBD inh: -6.7%; HP1b chromo inh: -6.7%; JMJD2A Tudor inh: inconclusive; 12-LOX inh: -18.8%; G9a inh: inconclusive

What do the screens show for `CC(C)c1ccc(NS(=O)(=O)c2ccc(N3C(=O)CCC3=O)cc2)cc1`?
BAZ2B inh: -5.1%; PLK1 PBD inh: -9.1%; HP1b chromo inh: 6.6%; JMJD2A Tudor inh: -18.9%; 12-LOX inh: 130.9%

What do the screens show for `CN(C)CC(=O)c1ccc(-c2ccccc2)cc1`?
PLK1 PBD inh: -8.7%; HP1b chromo inh: 35.2%; JMJD2A Tudor inh: -19.7%; 12-LOX inh: -18.8%; G9a inh: 31.6µM*

How did CCOC(=O)[C@]12Cc3c(cc(OC)c(OC)c3OC)[C@H]1N(CCC(=O)OC)C(=O)c1cc(OC)ccc12 do in these assays?
PLK1 PBD inh: 11.9µM*; 12-LOX inh: inconclusive

What do the screens show for `COc1ccc2[nH]c(=O)c(CN(C(=O)c3ccccn3)C3CCCCC3)cc2c1`?
BAZ2B inh: 16.5%; PLK1 PBD inh: inconclusive; HP1b chromo inh: -13.5%; JMJD2A Tudor inh: 6.8%; 12-LOX inh: inconclusive; G9a inh: 28.2µM*

How did O=C(c1cccc(N2C(=O)C3C4C=CC(C4)C3C2=O)c1)N1CCN(c2ccc(F)cc2)CC1 (configuration not stated) do in these assays?
BAZ2B inh: -18.1%; PLK1 PBD inh: -5.5%; HP1b chromo inh: 18.5%; JMJD2A Tudor inh: -30.8%; 12-LOX inh: -19.7%; G9a inh: 4.0%

Results for O=C(/C=C/c1ccco1)c1ccccc1 ?
12-LOX inh: 15.8µM*

How did COC(=O)c1c(C)[nH]c(C=Nc2ccc(OC)cc2)c1C do in these assays?
BAZ2B inh: -28.6%; PLK1 PBD inh: -8.9%; HP1b chromo inh: 2.9%; JMJD2A Tudor inh: -32.4%; 12-LOX inh: 18.7%; G9a inh: -43.9%

Results for COC(=O)c1cc(-c2ccccc2)sc1NC(=O)CN1C(=O)c2ccccc2C1=O ?
BAZ2B inh: -2.4%; PLK1 PBD inh: 11.9µM*; HP1b chromo inh: inconclusive; JMJD2A Tudor inh: inconclusive; 12-LOX inh: inconclusive; G9a inh: 10µM*

Results for O=C(O)c1cn[nH]c1-n1cnnn1 ?
BAZ2B inh: -1.1%; PLK1 PBD inh: -3.1%; HP1b chromo inh: 14.7%; JMJD2A Tudor inh: inconclusive; 12-LOX inh: -0.7%; G9a inh: 50.1µM*

Results for CC(C)c1ccc(NC(=O)CSc2ncccc2C(=O)Oc2cccc([N+](=O)[O-])c2)cc1 ?
BAZ2B inh: 6.7%; PLK1 PBD inh: -17.4%; HP1b chromo inh: 16.5%[57 µM]; JMJD2A Tudor inh: -14.0%; 12-LOX inh: inconclusive; G9a inh: 50.1µM*

What do the screens show for `Cc1ccc(-n2c(-c3cccnc3)n[nH]c2=S)c(C)c1`?
BAZ2B inh: 3.9%; PLK1 PBD inh: -6.6%; HP1b chromo inh: 10.0%; JMJD2A Tudor inh: 5.01µM*; 12-LOX inh: inconclusive; G9a inh: 1.58µM*

How did Brc1ccc(C2=CC(c3cccs3)n3ncnc3N2)cc1 (configuration not stated) do in these assays?
BAZ2B inh: 3.6%; PLK1 PBD inh: inconclusive; HP1b chromo inh: 24.1%; JMJD2A Tudor inh: -21.6%; 12-LOX inh: 39.8µM*; G9a inh: 11.1%[0.501 µM]

Results for CCC(C)Sc1cccc(-c2nc3ccc(C)cn3c2NCc2ccccc2)c1 (configuration not stated) ?
BAZ2B inh: inconclusive; PLK1 PBD inh: -10.9%; HP1b chromo inh: 1.2%; JMJD2A Tudor inh: inconclusive; 12-LOX inh: inconclusive; G9a inh: -3.4%[2.33 µM]

How did COc1cccc(NC(=O)C2=COCCO2)c1 do in these assays?
BAZ2B inh: -26.5%; PLK1 PBD inh: -0.3%; HP1b chromo inh: 15.0%; JMJD2A Tudor inh: -18.6%; 12-LOX inh: 19.2%; G9a inh: 4.5%

Results for Cc1ccc(C(=O)N2CCCCCCNC(=O)[C@@H]3CCC[C@@H]32)cn1 ?
12-LOX inh: 25.5%

How did CC(C)Nc1nc(NC(C)C)nc(Oc2ccc(OCc3ccccc3)nn2)n1 do in these assays?
BAZ2B inh: 3.4%; PLK1 PBD inh: -5.8%; HP1b chromo inh: 6.5%; JMJD2A Tudor inh: -21.0%; 12-LOX inh: 172.0%; G9a inh: -8.7%[12.7 µM]

How did Cc1cccc(OCC(=O)Nc2ccc3c4c(cccc24)CC3)c1C do in these assays?
BAZ2B inh: -4.9%; PLK1 PBD inh: 26.7µM*; HP1b chromo inh: -11.7%; JMJD2A Tudor inh: inconclusive; 12-LOX inh: 7.7%; G9a inh: -7.5%[59 µM]
